Assay results published in PubChem BioAssay (NCATS).
Inconclusive results are not listed. A call without a number means that no potency is given here. Active and inactive are the calls of the source. The call rests on the fitted dose curve; in most records, active means well fitted inhibition curve with a large enough effect; inconclusive means small, poorly fitted or top-dose-only effect; inactive means flat fitted curve, though single readings scatter.

These molecules were tested on 7G8 (assay: qHTS profiling for inhibitors of Plasmodium falciparum proliferation (AID 504749; further: nearly all actives have a fitted effect of over 60% in size)). Conditions: P. falciparum in erythrocytes, SYBR Green DNA, 72 h; series mostly up to 28.7 µM.
In short: (§1)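 Parasite proliferation within erythrocytes, 72 h exposure. Endpoint: SYBR Green I fluorescence after overnight lysis at room temperature. Controls: 0.29 uM artemisinin, DMSO.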
Potency means the concentration at half of the fitted maximal effect.

| Structure (SMILES) | Potency |
| --- | --- |
| Clc1ccc(COC(Cn2ccnc2)c2ccc(Cl)cc2Cl)cc1 (centres undefined) | 0.398 µM (active) |
| O=[N+]([O-])c1cc([As](=O)(O)O)ccc1O | 3.98 µM (active) |
| CC[N+](CC)(CC)CC | inactive |
| CC1OC(C)OC(C)O1 (centres undefined) | inactive |
| Oc1cccc2cccnc12 | inactive |
| Cc1ccc(-c2nc3ccc(C)cn3c2CC(=O)N(C)C)cc1 | inactive |
| CCOP(=S)(OCC)Oc1cc(C)nc(C(C)C)n1 | inactive |
| O=C(O)c1ccc2[nH]cc(CCCCN3CC=C(c4ccccc4)CC3)c2c1 | inactive |
| NCC(O)c1ccc(O)cc1 (centres undefined) | inactive |
| CN1C(=S)CN=C(c2ccccc2)c2cc(Cl)ccc21 | inactive |

What follows are molecules tested on AA1029 in the same assay as above. Conditions: P. falciparum in erythrocytes, SYBR Green DNA, 72 h; series mostly up to 28.7 µM.
In short: as §1

| Structure (SMILES) | Potency |
| --- | --- |
| CC1NCCOC1c1ccccc1 (centres undefined) | inactive |
| CCCC(C)(COC(N)=O)COC(=O)NC(C)C (centres undefined) | inactive |
| N#CC(C#N)=Cc1ccc(O)c(O)c1 | inactive |
| Nc1ccncc1 | inactive |
| CC(=O)[C@H]1CC[C@H]2[C@@H]3CC[C@H]4C[C@H](O)CC[C@]4(C)[C@H]3C(=O)C[C@]12C | inactive |
| CCC(C(N)=O)N1CCCC1=O (centres undefined) | inactive |
| CN(C)CCc1ccc(O)cc1 | inactive |
| NCC(CC(=O)O)c1ccc(Cl)cc1 (centres undefined) | inactive |
| C=C1CC[C@@]2(O)[C@H]3Cc4ccc(O)c5c4[C@@]2(CCN3CC2CC2)[C@H]1O5 | inactive |
| NP(N)(=O)NC(=O)c1ccc(F)cc1 | inactive |
| CC[N+]1(C)CCCC(OC(=O)C(O)(c2ccccc2)c2ccccc2)C1 (centres undefined) | inactive |
| CC(=O)Nc1cc([As](=O)(O)O)ccc1O | inactive |
| CC(C)CC(N(C)C)C1(c2ccc(Cl)cc2)CCC1 (centres undefined) | inactive |
| CCC(COC(=O)c1cc(OC)c(OC)c(OC)c1)(c1ccccc1)N(C)C (centres undefined) | inactive |
| NN=C(N)N | inactive |
| CC(=O)[C@H]1CC[C@H]2[C@@H]3CC[C@H]4C[C@](C)(O)CC[C@]4(C)[C@H]3CC[C@]12C | inactive |
| CCOC(=O)C1(c2ccccc2)CCN(CCC(C#N)(c2ccccc2)c2ccccc2)CC1 | 3.16 µM (active) |
| Oc1cc(Cl)ccc1Oc1ccc(Cl)cc1Cl | 7.94 µM (active) |
| C=C(C)[C@H]1Cc2c(ccc3c2O[C@@H]2COc4cc(OC)c(OC)cc4[C@@H]2C3=O)O1 | inactive |
| Clc1ccc(COC(Cn2ccnc2)c2ccc(Cl)cc2Cl)cc1 (centres undefined) | 4.47 µM (active) |
| O=[N+]([O-])c1cc([As](=O)(O)O)ccc1O | 3.16 µM (active) |
| CC[N+](CC)(CC)CC | inactive |
| CC1OC(C)OC(C)O1 (centres undefined) | inactive |
| Oc1cccc2cccnc12 | inactive |
| Cc1ccc(-c2nc3ccc(C)cn3c2CC(=O)N(C)C)cc1 | inactive |
| CCOP(=S)(OCC)Oc1cc(C)nc(C(C)C)n1 | inactive |
| O=C(O)c1ccc2[nH]cc(CCCCN3CC=C(c4ccccc4)CC3)c2c1 | inactive |
| NCC(O)c1ccc(O)cc1 (centres undefined) | inactive |
| CN1C(=S)CN=C(c2ccccc2)c2cc(Cl)ccc21 | inactive |

What follows are molecules tested on AS120 in the same assay as above. Conditions: P. falciparum in erythrocytes, SYBR Green DNA, 72 h; series mostly up to 28.7 µM.
In short: as §1

| Structure (SMILES) | Potency |
| --- | --- |
| CC1NCCOC1c1ccccc1 (centres undefined) | inactive |
| CCCC(C)(COC(N)=O)COC(=O)NC(C)C (centres undefined) | inactive |
| N#CC(C#N)=Cc1ccc(O)c(O)c1 | inactive |
| O=c1[nH]c2ccccc2n1CCCN1CCC(n2c(=O)[nH]c3cc(Cl)ccc32)CC1 | 5.01 µM (active) |
| Nc1ccncc1 | inactive |
| CC(=O)[C@H]1CC[C@H]2[C@@H]3CC[C@H]4C[C@H](O)CC[C@]4(C)[C@H]3C(=O)C[C@]12C | inactive |
| CCC(C(N)=O)N1CCCC1=O (centres undefined) | inactive |
| CN(C)CCc1ccc(O)cc1 | inactive |
| NCC(CC(=O)O)c1ccc(Cl)cc1 (centres undefined) | inactive |
| C=C1CC[C@@]2(O)[C@H]3Cc4ccc(O)c5c4[C@@]2(CCN3CC2CC2)[C@H]1O5 | inactive |
| NP(N)(=O)NC(=O)c1ccc(F)cc1 | inactive |
| CC[N+]1(C)CCCC(OC(=O)C(O)(c2ccccc2)c2ccccc2)C1 (centres undefined) | inactive |
| CC(=O)Nc1cc([As](=O)(O)O)ccc1O | inactive |
| CC(C)CC(N(C)C)C1(c2ccc(Cl)cc2)CCC1 (centres undefined) | inactive |
| CCC(COC(=O)c1cc(OC)c(OC)c(OC)c1)(c1ccccc1)N(C)C (centres undefined) | inactive |
| NN=C(N)N | inactive |
| CC(=O)[C@H]1CC[C@H]2[C@@H]3CC[C@H]4C[C@](C)(O)CC[C@]4(C)[C@H]3CC[C@]12C | inactive |
| CCOC(=O)C1(c2ccccc2)CCN(CCC(C#N)(c2ccccc2)c2ccccc2)CC1 | 2.24 µM (active) |
| Oc1cc(Cl)ccc1Oc1ccc(Cl)cc1Cl | 3.98 µM (active) |
| C=C(C)[C@H]1Cc2c(ccc3c2O[C@@H]2COc4cc(OC)c(OC)cc4[C@@H]2C3=O)O1 | inactive |
| Clc1ccc(COC(Cn2ccnc2)c2ccc(Cl)cc2Cl)cc1 (centres undefined) | 1 µM (active) |
| O=[N+]([O-])c1cc([As](=O)(O)O)ccc1O | 3.16 µM (active) |
| CC[N+](CC)(CC)CC | inactive |
| CC1OC(C)OC(C)O1 (centres undefined) | inactive |
| Oc1cccc2cccnc12 | inactive |
| Cc1ccc(-c2nc3ccc(C)cn3c2CC(=O)N(C)C)cc1 | inactive |
| CCOP(=S)(OCC)Oc1cc(C)nc(C(C)C)n1 | inactive |
| O=C(O)c1ccc2[nH]cc(CCCCN3CC=C(c4ccccc4)CC3)c2c1 | inactive |
| NCC(O)c1ccc(O)cc1 (centres undefined) | inactive |
| CN1C(=S)CN=C(c2ccccc2)c2cc(Cl)ccc21 | inactive |
